Source: PubChem BioAssay AID1159580 (chemical genetic matrix, 2015)
In all, about 5,500 compounds went through this assay and about 2,000 (36%) were called active. Another 18% or so got no clear call; they are omitted. Rule as the data show it: active = normalized growth mostly below about 0.91 (no sharp cut-off); inconclusive = no clear call, values can overlap the other calls; inactive = mostly above about 0.92. The list shows a part of the results.

Assay: chemical genetic growth profiling, strain panel (AID 1159580);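 also: tested at 20 µM; growth read once vehicle control cultures reached saturation at 30 °C; 1 = growth at the plate median or of vehicle wells; lower values mean less growth of the strain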
Details: growth OD

Measured: normalized growth

Clc1ccc(COC(Cn2ccnc2)c2ccc(Cl)cc2Cl)c(Cl)c1 (configuration not stated)
active: S. cerevisiae deletion strains, locus YJR075W, strain HOC1, active compounds read low 0.0654 | S. cerevisiae deletion strains, locus YKL009W, strain mrt4, active compounds read low 0.0991 | S. cerevisiae deletion strains, locus YKL068W, active compounds read low 0.0685 | S. cerevisiae deletion strains, locus YKL085W, strain MDH1 (second series), active compounds read low 0.0665 | S. cerevisiae deletion strains, locus YKL085W, strain MDH1, active compounds read low 0.0665 | S. cerevisiae deletion strains, locus YKL160W, strain elf1, active compounds read low 0.0826 | S. cerevisiae deletion strains, locus YKL190W, strain CNB1, active compounds read low 0.046 | S. cerevisiae deletion strains, locus YKR001C, strain vps1, active compounds read low 0.0634 | S. cerevisiae deletion strains, locus YKR026C, strain gcn3, active compounds read low 0.0698 | S. cerevisiae deletion strains, locus YKR091W, strain srl3, active compounds read low 0.0616 | S. cerevisiae deletion strains, locus YLL001W, strain dnm1, active compounds read low 0.0638 | S. cerevisiae deletion strains, locus YLL026W, active compounds read low 0.0593 | S. cerevisiae deletion strains, locus YLL041C, strain sdh2, active compounds read low 0.0595 | S. cerevisiae deletion strains, locus YLR027C, strain aat2, active compounds read low 0.0575 | S. cerevisiae deletion strains, locus YLR039C, strain RIC1, active compounds read low 0.0754 | S. cerevisiae deletion strains, locus YLR058C, strain SHM2, active compounds read low 0.0389 | S. cerevisiae deletion strains, locus YLR102C, strain apc9, active compounds read low 0.0667 | S. cerevisiae deletion strains, locus YLR113W, strain HOG1, active compounds read low 0.128 | S. cerevisiae deletion strains, locus YLR221C, strain rsa3, active compounds read low 0.0643 | S. cerevisiae deletion strains, locus YLR258W, strain gsy2, active compounds read low 0.0636 | S. cerevisiae deletion strains, locus YLR262C, strain YPT6 (second series), active compounds read low 0.0835 | S. cerevisiae deletion strains, locus YLR262C, strain YPT6, active compounds read low 0.0925 | S. cerevisiae deletion strains, locus YLR268W, strain sec22, active compounds read low 0.0664 | S. cerevisiae deletion strains, locus YLR320W, strain mms22, active compounds read low 0.087 | S. cerevisiae deletion strains, locus YLR330W, strain CHS5, active compounds read low 0.0522 | S. cerevisiae deletion strains, locus YLR342W, strain FKS1 (second series), active compounds read low 0.0607 | S. cerevisiae deletion strains, locus YLR342W, strain FKS1, active compounds read low 0.0655 | S. cerevisiae deletion strains, locus YLR357W, strain rsc2, active compounds read low 0.124 | S. cerevisiae deletion strains, locus YLR370C, strain arc18, active compounds read low 0.064 | S. cerevisiae deletion strains, locus YLR371W, strain rom2, active compounds read low 0.0643 | S. cerevisiae deletion strains, locus YLR384C, strain iki3, active compounds read low 0.0632 | S. cerevisiae deletion strains, locus YLR418C, strain cdc73, active compounds read low 0.104 | S. cerevisiae deletion strains, locus YML016C, strain PPZ1, active compounds read low 0.0516 | S. cerevisiae deletion strains, locus YML032C, strain rad52, active compounds read low 0.0665 | S. cerevisiae deletion strains, locus YML120C, strain ndi1, active compounds read low 0.0587 | S. cerevisiae deletion strains, locus YML124C, strain tub3, active compounds read low 0.058 | S. cerevisiae deletion strains, locus YMR058W, strain fet3, active compounds read low 0.0613 | S. cerevisiae deletion strains, locus YMR078C, strain ctf18, active compounds read low 0.0692 | S. cerevisiae deletion strains, locus YMR125W, strain sto1, active compounds read low 0.0759 | S. cerevisiae deletion strains, locus YMR129W, active compounds read low 0.0593 | S. cerevisiae deletion strains, locus YMR205C, strain PFK2, active compounds read low 0.0878 | S. cerevisiae deletion strains, locus YMR223W, strain ubp8, active compounds read low 0.0663 | S. cerevisiae deletion strains, locus YMR231W, strain pep5, active compounds read low 0.171 | S. cerevisiae deletion strains, locus YMR263W, strain SAP30, active compounds read low 0.062 | S. cerevisiae deletion strains, locus YMR307W, strain GAS1, active compounds read low 0.107 | S. cerevisiae deletion strains, locus YNL067W, strain RPL9B, active compounds read low 0.0502 | S. cerevisiae deletion strains, locus YNL071W, strain lat1, active compounds read low 0.0615 | S. cerevisiae deletion strains, locus YNL128W, strain TEP1, active compounds read low 0.0612 | S. cerevisiae deletion strains, locus YNL153C, strain GIM3, active compounds read low 0.0486 | S. cerevisiae deletion strains, locus YNL183C, strain NPR1, active compounds read low 0.00703 | S. cerevisiae deletion strains, locus YNL209W, strain ssb2, active compounds read low 0.0642 | S. cerevisiae deletion strains, locus YNL233W, strain BNI4, active compounds read low 0.0542 | S. cerevisiae deletion strains, locus YNL248C, strain rpa49, active compounds read low 0.0801 | S. cerevisiae deletion strains, locus YNL250W, strain rad50, active compounds read low 0.0712 | S. cerevisiae deletion strains, locus YNL271C, strain bni1, active compounds read low 0.0673 | S. cerevisiae deletion strains, locus YNL298W, strain CLA4, active compounds read low 0.0653 | S. cerevisiae deletion strains, locus YNL307C, strain MCK1, active compounds read low 0.0672 | S. cerevisiae deletion strains, locus YNL322C, strain KRE1 (second series), active compounds read low 0.0752 | S. cerevisiae deletion strains, locus YNL322C, strain KRE1, active compounds read low 0.0472 | S. cerevisiae deletion strains, locus YNR049C, strain mso1, active compounds read low 0.0611 | S. cerevisiae deletion strains, locus YNR052C, strain pop2, active compounds read low 0.0593 | S. cerevisiae deletion strains, locus YOL006C, strain TOP1, active compounds read low 0.0836 | S. cerevisiae deletion strains, locus YOL012C, strain htz1 0.185 | S. cerevisiae deletion strains, locus YOL147C, strain pex11, active compounds read low 0.059 | S. cerevisiae deletion strains, locus YOR001W, strain rrp6, active compounds read low 0.0687 | S. cerevisiae deletion strains, locus YOR061W, strain CKA2, active compounds read low 0.0316 | S. cerevisiae deletion strains, locus YOR069W, strain VPS5, active compounds read low 0.052 | S. cerevisiae deletion strains, locus YOR070C, strain gyp1, active compounds read low 0.061 | S. cerevisiae deletion strains, locus YOR080W, strain dia2, active compounds read low 0.0651 | S. cerevisiae deletion strains, locus YOR083W, strain WHI5, active compounds read low 0.0643 | S. cerevisiae deletion strains, locus YOR106W, strain vam3, active compounds read low 0.0643 | S. cerevisiae deletion strains, locus YOR136W, strain idh2, active compounds read low 0.0723 | S. cerevisiae deletion strains, locus YOR144C, strain elg1, active compounds read low 0.0556 | S. cerevisiae deletion strains, locus YOR184W, strain ser1, active compounds read low 0.0771 | S. cerevisiae deletion strains, locus YOR231W, strain MKK1, active compounds read low 0.112 | S. cerevisiae deletion strains, locus YOR265W, strain rbl2, active compounds read low 0.0604 | S. cerevisiae deletion strains, locus YOR270C, strain vph1, active compounds read low 0.0973 | S. cerevisiae deletion strains, locus YOR290C, strain snf2, active compounds read low 0.0739 | S. cerevisiae deletion strains, locus YOR316C, strain cot1, active compounds read low 0.0648 | S. cerevisiae deletion strains, locus YPL051W, strain arl3, active compounds read low 0.0665 | S. cerevisiae deletion strains, locus YPL055C, strain LGE1, active compounds read low 0.0731 | S. cerevisiae deletion strains, locus YPL078C, strain atp4, active compounds read low 0.0694 | S. cerevisiae deletion strains, locus YPL106C, strain sse1, active compounds read low 0.128 | S. cerevisiae deletion strains, locus YPL240C, strain hsp82, active compounds read low 0.0639 | S. cerevisiae deletion strains, locus YPL241C, strain CIN2, active compounds read low 0.0503 | S. cerevisiae deletion strains, locus YPL256C, strain CLN2, active compounds read low 0.129 | S. cerevisiae deletion strains, locus YPR119W, strain clb2, active compounds read low 0.0606 | S. cerevisiae deletion strains, locus YPR141C, strain kar3, active compounds read low 0.0743 | S. cerevisiae deletion strains, locus YPR163C, strain tif3, active compounds read low 0.079 | S. cerevisiae deletion strains, locus YPR167C, strain met16, active compounds read low 0.0606 | S. cerevisiae deletion strains, strain wtn01, active compounds read low 0.0603 | S. cerevisiae strains, strain wild type, active compounds read low 0.0493
